Screening data (PubChem BioAssay)
CYP2C9 act – activators of human CYP2C9; P11712; recombinant CYP2C9, luciferin-H conversion, luminescence; stronger effect = higher value; factor 1 = untreated enzyme, 0 = blocked; activation factor at 5 µM; hit rate 1.4% among 96,000;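 active = activation factor of 2 or more for CYP2C9 at a 5 µM dose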;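 also: 0 = sulfaphenazole-blocked wells and 1 = vehicle-only wells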
Target sequence (P11712 whole entry, looked up): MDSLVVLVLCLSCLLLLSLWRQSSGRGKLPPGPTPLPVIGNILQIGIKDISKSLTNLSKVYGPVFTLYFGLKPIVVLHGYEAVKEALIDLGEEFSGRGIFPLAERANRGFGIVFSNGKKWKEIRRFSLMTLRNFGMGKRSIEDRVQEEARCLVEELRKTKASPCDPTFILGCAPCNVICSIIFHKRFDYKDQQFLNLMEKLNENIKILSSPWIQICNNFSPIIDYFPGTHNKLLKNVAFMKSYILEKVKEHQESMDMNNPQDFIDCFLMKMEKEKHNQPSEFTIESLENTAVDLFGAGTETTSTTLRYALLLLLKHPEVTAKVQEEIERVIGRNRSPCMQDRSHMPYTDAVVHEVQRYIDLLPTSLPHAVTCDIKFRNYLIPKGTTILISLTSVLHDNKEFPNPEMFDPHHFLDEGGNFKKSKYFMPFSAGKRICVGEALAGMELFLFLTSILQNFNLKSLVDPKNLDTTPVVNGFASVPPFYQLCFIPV
CYP2C19 activ – increases human CYP2C19 enzyme activity; P33261; recombinant CYP2C19, luciferin-H EGE luminescence; stronger effect = higher value; 0 = fully inhibited enzyme, 1 = untreated enzyme; activation factor at 5 µM; 96,000 tested, under 10 active; AID 1025;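 active = activation factor of at least 2 at 5 µM in the primary screen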;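 also: 0 = wells with 2.5 mM tranylcypromine and 1 = vehicle-only wells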
CYP2C9 inhib – blocks human cytochrome P450 2C9; CYP2C9 Supersomes, luciferin-H conversion, luminescence; inhibition, % at 5 µM; hit rate 20% among 96,000;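 active = blocking of liver enzyme CYP2C9 beyond about 50% at 5 µM, limit read from the data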
CYP2C19 inh – blocks human cytochrome P450 2C19; hit rate 21% among 96,000; inhibition, % at 5 µM; P33261; CYP2C19 Supersomes, luciferin-H EGE luminescence, 30 min;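 active = CYP2C19 inhibition above a set limit at 5 µM in the primary screen, cut at about 50% in these data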;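 also: plate controls were negative control wells for no effect and 2.5 mM tranylcypromine positive control for full effect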
Measles CPE – protection of cells from measles virus | AID 841 | protection (pct of control), % at 4 µM | Measles virus-infected cells, CPE protection, absorbance | hit rate 1.5% among 140,000; in the data active = protection mostly above about 24%, no sharp cut-off; inactive = mostly below about 26%
* = called active by the depositor; · = no result shown. Only some compounds are listed: those with a hit (about 22% of all), similar ones and a draw of the others.

SMILES	CYP2C9 act	CYP2C19 activ	CYP2C9 inhib	CYP2C19 inh	Measles CPE
CCCCn1c(O)c(C(CC)=NCc2cccnc2)c(=O)[nH]c1=O	0.4	0.1	60*	91*	4
COc1ccc(C2NCc3ccccc3-n3cccc32)cc1 (stereo not drawn)	0.8	0.5	15	50	18
O=[N+]([O-])c1cc(S(=O)(=O)c2ccc(O)c([N+](=O)[O-])c2)ccc1O	·	·	·	·	30
COC(=O)C(O)(c1cn(C)c2ccccc12)C(F)(F)F (stereo not drawn)	2.8*	0.9	-180	6	46*
CCCCCn1c(N)c(C(=O)NCCN2CCOCC2)c2nc3ccccc3nc21	0.9	1	7	1	3
O=S(=O)(c1ccc(Cl)cc1)N1CC1c1ccccc1 (stereo not drawn)	·	·	·	·	13
COCCCN1CCN(c2nnc3n2-c2sc(Br)cc2C(c2ccccc2Cl)=NC3)CC1	0.7	0.6	27	44	6
COc1ccc(Cn2c(N)c(C(=O)NCc3ccco3)c3nc4ccccc4nc32)cc1	0.2	0.4	84*	59*	7
C=COCCn1c(C)c(C(=O)OCC)c2cc(O)ccc21	0.3	0.1	71*	85*	14
Nc1c(C(=O)NCc2ccco2)c2nc3ccccc3nc2n1CCN1CCOCC1	0.4	0.6	61*	35	1
CC(Cc1ccccc1)[n+]1cc(/N=C(\N)[O-])on1 (stereo not drawn)	1	1	-4	5	25
Cn1c(=O)cc(SCC(=O)N2CCC3(CC2)OCCO3)c2ccc(Cl)cc21	·	·	·	·	8
CC12CCCCC1=[N+]([O-])CN2O (stereo not drawn)	0.7	1	28	2	7
CCC(=NCc1cccnc1)c1c(O)n(Cc2ccccc2)c(=O)[nH]c1=O	0.3	0	69*	95*	2
COc1cccc(N2CCN(Cc3cccc(Cl)c3)CC2)c1	0.2	0.1	79*	95*	7
CN(C)C(=O)Oc1ccc(-c2cn3cc(Cl)ccc3n2)cc1	·	·	·	·	16
Nc1c(C(=O)NCc2ccco2)c2nc3ccccc3nc2n1Cc1ccccc1	·	·	·	·	2
CC(C)Oc1ccc(C2(C#N)CC[N+](C)(C)CC2)cc1	·	·	·	·	3
CCOC(=O)C(O)(c1ccc(NC(=O)Oc2ccccc2)cc1)C(F)(F)F (stereo not drawn)	·	·	·	·	26
COc1ccccc1N(CC(=O)NC1CCCC1)C(=O)c1cnn(C(C)C)c1	·	·	·	·	6
COc1ccc(CCN(C)Cc2c(F)cccc2F)cc1OC	0.9	0.2	14	80*	2
CN(C)C(=O)Oc1cccc(-c2cn3cc(Cl)ccc3n2)c1	·	·	·	·	45*
FC(F)(F)c1ccc2c(c1)nnn2C1CCN(Cc2nnnn2Cc2ccccc2)CC1	0.1	0.5	93*	48	4
O=C1C2CCCN2C(c2cccc(Cl)c2)N1c1ccccn1 (stereo not drawn)	1	0.9	5	13	6
O=c1c2ccccc2[nH]c(=S)n1-c1ccc2c(c1)OCO2	0.2	0	83*	97*	3
SMILES	CYP2C9 act	CYP2C19 activ	CYP2C9 inhib	CYP2C19 inh	Measles CPE
CCC(=NCCCn1ccnc1)c1c(O)n(Cc2ccccc2)c(=O)[nH]c1=O	0	0.1	97*	94*	3
Cc1nc2cc(F)ccc2n1C1CCN(Cc2nnnn2CCc2ccccc2)CC1	0.4	0.4	62*	62*	14
CCCCCCn1c(N)c(C(=O)NCCN2CCOCC2)c2nc3ccccc3nc21	0.7	0.5	34	54*	4
O=C(c1cccn2c(=O)c3cc(Br)ccc3nc12)N1CCC2(CC1)OCCO2	0.5	0.7	55*	32	15
COc1cccc(OC)c1C(=O)Nc1nc(N)n(-c2ccccc2)n1	0.8	1.2	18	-16	7
Fc1ccc(CCNCc2ccc(Br)cc2)cc1	·	·	·	·	6
COc1ccc(CC(=O)N2CCN(C)CC2)cc1OC	1.1	1	-9	-2	12
Cc1nc2cc(-c3cccc(F)c3)nn2c(C)c1CCC(=O)N1CCC2(CC1)OCCO2	0.8	0.7	18	28	25*
OC(c1ccccc1)(c1ccccc1)C1CCNCC1	0.4	1	60*	3	6
OC(c1ccccc1)(c1ccccc1)c1ccncc1	·	·	·	·	13
COc1ccccc1N1CCN(Cc2c(F)cccc2F)CC1	0.8	0.4	23	58*	25
Fc1ccc(CCNCc2cccc(Cl)c2)cc1	0.9	0.1	7	92*	5
CN1CCC2(CC1)C(C#N)=C(N)NC(S)=C2C#N	·	·	·	·	6
Cc1nn(Cc2ccccc2)c(C)c1C(=O)NC1CCCc2ccccc21 (stereo not drawn)	·	·	·	·	21
CCC(=O)O[C@@H]1[C@@H](OC(C)=O)[C@@]2(O)C(C[C@H](O)C2(C)C)[C@](C)(O)[C@H]2CC[C@@H]3[C@@H](O)[C@]12C[C@@]3(C)O (stereo partly drawn)	·	·	·	·	14
Cc1nc2cc(C(F)(F)F)ccc2n1C1CCN(Cc2nnnn2CCc2ccccc2)CC1	·	·	·	·	14
COc1ccc(CCNC(=O)c2c(N)n(CCN3CCOCC3)c3nc4ccccc4nc23)cc1OC	0.2	0.5	83*	54*	8
COc1ccc(CCNCc2ccc(SC)cc2)cc1	1	0.2	-3	81*	33
CCOC(=O)Cn1cc([N+](=O)[O-])nc1[N+](=O)[O-]	1	1	-2	0	20
Cc1[nH]c2ccccc2c1C1=CCNCC1	0.3	0.8	74*	21	5
CCCOP(=O)(O)c1c([N+](=O)[O-])cc(C(F)(F)F)cc1[N+](=O)[O-] (tested in a mixture with another compound)	0.8	0.9	20	8	18
O=C1NC(=S)NC(=O)C1C/C=C/c1ccccc1	1	1	-1	-3	15
Nc1c(C(=O)NCc2ccco2)c2nc3ccccc3nc2n1Cc1ccc(F)cc1	0.7	0.8	28	23	4
O=C(c1ccc(CS(=O)(=O)c2ccc(Br)cc2)o1)N1CCC2(CC1)OCCO2	0.5	0.6	54*	42	5
CC(C)C(=O)c1cn(Cc2ccccc2C#N)c2ccccc12	0.5	0.4	49	60*	14
COc1ccc(CCNCc2ccc(F)cc2)cc1OC	1.2	0.5	-16	52*	17
CCn1c(C(=O)N2CCC(C(=O)N3CCC4(CC3)OCCO4)CC2)cc2sccc21	1.3	0.9	-29	7	2
CC(=O)OC1(Cc2ccccc2)CN2CCC1c1ccccc12 (stereo not drawn)	0.4	0.3	60*	74*	9
COc1cccc(N2CCN(Cc3ccc(Cl)cc3)CC2)c1	0.3	0.1	72*	88*	9
